Screens from PubChem BioAssay.
a7 integrin act: activates integrin-mediated alleviation for muscular dystrophy | alpha7betagal myoblasts, beta-gal FDG fluorescence, 48 h | Potency, µM (titrated, usually from 38.3 µM), inactives show top-dose activation, usual class: activators | actives 0.064% (n = 350,000) | AID 624291; active means well fitted activation curve with a large enough effect; inconclusive means small, poorly fitted or top-dose-only effect; inactive means no such curve, though single readings can be large or run the other way;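 further: potency means the concentration at half of the fitted maximal effect; 100% = response of the positive control SU9516; nearly all actives have a fitted effect of over 60% in size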
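alpha7betagal+/- myoblasts (passage 13, 250/well) treated 48 h at 37C with compounds at 1:260 dilution of DMSO stock. Lysed, then beta-galactosidase activity read as FDG fluorescence (ex 480/em 540) after 30 min, with pre-read for autofluorescence.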
D3 ag: agonists of human D3 dopamine receptor; actives 0.58% (n = 410,000); max activation, %; P35462; D3R DiscoveRx beta-arrestin cells, luminescence, 90 min; in the data active means max activation above about 30%; further: 0% is about no effect
Target sequence (P35462 whole entry, looked up): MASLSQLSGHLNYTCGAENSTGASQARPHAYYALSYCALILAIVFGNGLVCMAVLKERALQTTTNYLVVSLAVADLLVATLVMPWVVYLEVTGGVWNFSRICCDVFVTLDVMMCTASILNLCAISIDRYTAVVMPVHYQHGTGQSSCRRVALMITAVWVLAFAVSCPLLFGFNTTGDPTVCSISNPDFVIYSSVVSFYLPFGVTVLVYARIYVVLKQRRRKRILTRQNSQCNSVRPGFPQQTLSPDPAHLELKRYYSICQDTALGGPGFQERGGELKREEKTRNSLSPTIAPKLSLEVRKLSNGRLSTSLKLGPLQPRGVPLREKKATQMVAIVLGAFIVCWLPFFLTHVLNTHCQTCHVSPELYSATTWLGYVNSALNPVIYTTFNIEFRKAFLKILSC
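Agonist-mode cell screen: cells plated at 1500/well and incubated overnight at 37 °C, then exposed to library compounds for 90 min at 37 °C. Detection reagent was added for 30–60 min at room temperature, and luminescence was read.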
D3 antag: antagonists of human D3 dopamine receptor | P35462 | D3R cells, DiscoveRx beta-arrestin luminescence, antagonist mode; stronger effect = lower value | max response, negative = inhibition, % | actives 2.5% (n = 360,000); in the data active means max response below about -50%; inconclusive means no clear call, values can overlap the other calls; further: on the % scale 0 is the no-effect control and ±100 the full control effect
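Cells plated overnight at 1500 cells/well, then exposed to library compounds with dopamine controls for 90 minutes at 37 degrees C. DiscoveRx reagent added for 30–60 minutes at room temperature; luminescence read, quantitative HTS format.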
* hit, by the source's call; ? = inconclusive; . = no result shown; ! = a repeat was not active. Sampled rows, rich in hits. Any-hit rate of the full collection: about 2.9%.

SMILES | a7 integrin act | D3 ag | D3 antag
c1cc2c(cc1-c1[nH]ncc1CN1CC3C[C@@H]4CC1C[C@H](C3)C4)OCO2 | -8% | 22 | 1
COC(=O)c1ccc(NC(=O)c2cccc(OC)c2)cc1 | 25% | -2 | 20
CCN1CCN(c2ncnc3scc(-c4ccc(OC)cc4)c23)CC1 | -10% | -12 | -61*
O=C(O)c1ccc(N=N/C(=N\Nc2ccc(C(=O)O)cc2)c2ccccc2)cc1 | 2% | -29 | -53*
O=C(NC1CCCCC1)C(CCc1ccccc1)N1CCOCC1 (stereo unspecified) | . | 1 | 1
NC(=O)CCN1CCN(CCOC2Cc3cc(Cl)ccc3Sc3ccccc32)CC1 (stereo unspecified) | -40% | -6 | -86*
O=[N+]([O-])c1ccccc1C(=Nc1ccccc1)c1c(O)cc(O)cc1O | -14% | -9 | ?
CCC(c1nnnn1-c1ccc2c(c1)OCCO2)N1CCN(C(C)=O)CC1 (stereo unspecified) | . | 0 | 8
O=C(Nc1cccc(F)c1)c1cccc2c1C(=O)N(C1CCCCC1)C2 | ? | 2 | -2
COc1ccc(CNCC(O)COCc2cccs2)cc1 (stereo unspecified) | -19% | -21 | -21
Cc1ccc(NCc2nnc(SCC(=O)Nc3nnc(C)s3)n2C)cc1 | 10µM* | 14 | 1
CNc1nc(-c2ccccc2)nnc1C(F)(F)F | 0% | 4 | 0
CC1(C)CC[C@]2(C(=O)O)CC[C@]3(C)C(=CC[C@@H]4[C@@]5(C)CC[C@H](O[C@@H]6O[C@H](C(=O)O)[C@@H](O)[C@H](O[C@@H]7OC[C@H](O)[C@H](O)[C@H]7O)[C@H]6O)C(C)(C)[C@@H]5CC[C@]43C)[C@@H]2C1 | -45% | -22 | -63*
COc1ccc(C(=O)NNC(=S)NC(=O)c2cc(-c3ccccc3)nc3ccccc23)cc1 | 14% | -9 | -8
CC(C)Cc1nc(S(=O)(=O)c2ccc(Cl)cc2)c(N2CCOCC2)o1 | 28% | 3 | -54*
Cc1cccc(NC(=O)CNC(=O)COC(=O)CCS(=O)(=O)c2ccccc2)c1C | -14% | 2 | 3
Cc1nc(NC(=O)c2cc3ccccc3o2)sc1C | 7% | -8 | -10
O=C1CC(c2ccc(F)cc2)c2cc3c(cc2N1)CCC3 (stereo unspecified) | -18% | 1 | 3
CCN(CC)c1ccc(/C=N/Nc2nc(C)cc(=O)[nH]2)c(O)c1 | 0% | 2 | 17
CCc1nc2ccc(C(=O)NC3CCN(Cc4ccccc4)CC3)cn2c1N(C)Cc1cc2ccccc2s1 | . | -10 | -68*
Nc1nonc1-n1nnc(C(=O)N/N=C/C=C/c2ccccc2)c1CSC1=NCCS1 | -22% | 5 | -50*
CC(C)CC(NC(=O)c1ccc(Cl)cc1)C(=O)OCC(=O)c1ccc2c(c1)NC(=O)CO2 (stereo unspecified) | -55% | 20 | -73*
Cc1cc(OCCN2CCC(Cc3ccccc3)CC2)ccc1[N+](=O)[O-] | -47% | -24 | -64*
COc1ccc(C)cc1NC(=O)NCCC1=CCCCC1 | 2% | -30 | -72*
Nc1nnc(SCCCC(=O)c2ccc(Br)cc2)s1 | 16% | -2 | 8
SMILES | a7 integrin act | D3 ag | D3 antag
Cc1ccc(CN2CCC(C(=O)c3ccc(F)cc3)CC2)cc1 | -10% | -13 | -122*
CC(C)=CCN1CCN(Cc2coc3ccc(C)cc3c2=O)CC1CCO (stereo unspecified) | -20% | -8 | 2
O=C(CSc1nnc2ccccn12)NCc1ccc2c(c1)OCO2 | -47% | 2 | 36
Cc1ccc(OCCCOc2cccc3cccnc23)cc1C | 19% | 8 | 7
CCc1ccccc1OCCCCN1CCCC1 | -46% | 0 | ?
COc1cc(/C=C/C(=O)O)cc(S(=O)(=O)NNC(=O)c2ccc3c(c2)OCO3)c1OC | 21% | 4 | 27
Cc1ccc2c(c1)C(=O)C(=O)N2c1ccc(C(F)(F)F)cc1 | 0% | -19 | -15
CCOC(=O)N1CCC(NC(=O)c2cc(C(=O)NC3CCN(Cc4ccccc4)CC3)ccc2CO)CC1 | 10% | -8 | 1
Cc1ccc(NC(=O)COC(=O)c2cccc3c2C(=O)c2ccccc2C3=O)c(C)c1 | -44% | 22 | 53
CCN(CC)S(=O)(=O)c1ccc(C(=O)Nc2cccc(C)c2)cc1 | 5% | -10 | -83*
COc1cc(OC)c(OC)cc1CCC(C)NCCC(c1ccccc1)c1ccccc1 (stereo unspecified) | -58% | 0 | -71*
COc1ccc(CN2CCN(c3ccccn3)CC2)c(OC)c1 | -8% | 18 | ?
COc1cccc(-c2n[nH]nc2C2=CC(=O)CC(C)(C)C2)c1 | 4% | 2 | 6
Cc1[nH]c(C)c(S(=O)(=O)Nc2ccc(F)cc2Cl)c1C(=O)N1CCCC1 | -3% | 2 | 2
C=CCC(Nc1ccccc1)C12C=CC(O1)C(C(=O)OC)=C2C(=O)OC (stereo unspecified) | -64% | -7 | -78*
OCC1CCCN(C2CCN(Cc3nc(Cc4cccc(C(F)(F)F)c4)no3)CC2)C1 (stereo unspecified) | 14% | 30* | 15
CC(=O)c1ccc(NC(=O)CSc2nc3[nH]ncc3c(=O)[nH]2)cc1 | -41% | 5 | 16
Cc1cccc(NC(=O)c2ncn3c2C(=O)NC[C@@H]3C)c1 | 1% | 1 | 28
Cc1ccc(/C=C2\SC(=S)N(CCC(=O)NNS(=O)(=O)c3ccccc3)C2=O)cc1 | 12% | -14 | -9
Cc1cc(O)c(C(c2ccccc2)N2CCCCC2)c(=O)n1Cc1ccco1 (stereo unspecified) | . | 3 | .
O=C(CSc1nnc(-c2ccco2)o1)NC(=O)C1COc2ccccc2O1 (stereo unspecified) | 17% | 3 | -55*
O=C(O)CSc1nc(-c2ccc(Cl)cc2)nc2c1oc1ccccc12 | 7% | 5 | 2
O=C(c1ccc2c(c1)CCC2)N1CCN(Cc2ccccc2)CC1 | 2% | -7 | -61*
COc1cccc(C(=O)NCCS(=O)(=O)N2CCCCCC2)c1 | 5% | -1 | -26
CCc1nnc(NC(=O)c2nc(S(C)(=O)=O)ncc2Cl)s1 | . | 8 | .
SMILES | a7 integrin act | D3 ag | D3 antag
Fc1cccc(CNCC2CCCO2)c1 (stereo unspecified) | -1% | -3 | -9
CCN(CC)C(=O)Cn1cc(S(=O)(=O)CC(=O)Nc2ccc(F)cc2)c2ccccc21 | -22% | 6 | 0
C[C@@H](NC(=O)c1nc[nH]c1C(=O)OCc1ccccc1)c1ccccc1 | 21% | -13 | 13
NC(=O)c1c(NC(=O)c2ccc([N+](=O)[O-])o2)sc2c1CCCC2 | ? | -5 | -50*
Brc1ccc(CN2CCN(c3ccccn3)CC2)s1 | 11% | 68* | -8
N#C/C(=C/c1ccccc1)C(=O)NCc1ccccc1 | -6% | 0 | -2
Cc1cc(=O)oc2cc(OCCc3ccccc3)ccc12 | -9% | -2 | -8
O=C(/C=C/c1ccccc1)CCN1CCOCC1 | -58% | -10 | -15
COc1ccccc1/C=C/C(=O)c1cc(Br)ccc1OC(=O)c1ccco1 | -62% | -4 | -56*
N#CCSc1ncnc2ccccc12 | -44% | -3 | -55*
CCC(C)CNC(=O)c1cccc(OC2CCN(CC(C)(C)C)CC2)c1 (stereo unspecified) | -6% | -8 | -6
CC(C)(C)C(=O)NC(=S)NCc1ccccc1 | 19% | -7 | 13
O=C(CCCOc1ccccc1)N1CCN(c2ccccc2)CC1 | 0% | -20 | -53*
O=C1Cc2ccccc2Sc2ccccc21 | -4% | -6 | -25
COc1ccc(/C=C/C(=O)NCC(=O)N/N=C/c2cc(Br)ccc2OCc2ccccc2)cc1 | -35% | -10 | ?
